Results on nine compounds are retold here after PubChem BioAssay (NCATS).

Results filed as inconclusive are left out. Active and inactive are the calls of the source. Unless noted, calls follow the shape of the dose curve; as a rule, active = well fitted inhibition curve with a large enough effect; inconclusive = small, poorly fitted or top-dose-only effect; inactive = no such curve, though single readings can be large or run the other way.

Test [1] can be described thus: qHTS profiling of the MIPE4 collection as inhibitors of Plasmodium falciparum (DD2) proliferation (AID 743345; call rule not given here). As to conditions: P. falciparum Dd2 in erythrocytes, SYBR Green DNA, 72 h; at 28.5 µM (top of the series) unless noted. An outline of the steps: (§1)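 Parasite DNA was quantified by SYBR Green I fluorescence (ex 485, em 535 nm) after overnight lysis in saponin/Triton buffer at room temperature. Cultures at 0.3% parasitemia and 2.5% hematocrit were first exposed to compound for 72 h at 37 C; signals were normalised to artemisinin (0.29 uM) and vehicle wells.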
(In qHTS, concentration-response curves come from the screen itself.)

A short description of test [2]: qHTS profiling of the MIPE4 collection as inhibitors of Plasmodium falciparum (DD2) proliferation (Rep 2) (AID 743346; call rule not given here). To be noted: P. falciparum Dd2 in erythrocytes, SYBR Green DNA, 72 h; at 28.5 µM (top of the series) unless noted. An outline of the steps: as §1
Test [3] in a line: qHTS profiling of the MIPE4 collection as inhibitors of Plasmodium falciparum (HB3) proliferation (AID 743347; call rule not given here;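 also: plate controls were DMSO vehicle wells for no effect and artemisinin wells for full effect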). As to conditions: P. falciparum HB3 in erythrocytes, SYBR Green DNA, 72 h; at 28.5 µM (top of the series) unless noted. In a few lines: as §1
The nature of test [4]: High-throughput drug toxicity screening in the BPDCN cell line Gen2.2 (AID 1224824; call rule not given here;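 also: cells exposed to compounds for 48 h before reading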). As to conditions: Gen2.2 BPDCN cells; at 45.8 µM (top of the series) unless noted. In a few lines:
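Gen2.2 cells (500/well) in phenol red-free RPMI with 10% FBS were exposed to compounds for 48 h at 37 °C, 5% CO2. Viability was read by CellTiter-Glo luminescence and normalized to DMSO (100%) and 9.2 uM bortezomib (0%).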

A short description of test [5]: High-throughput drug toxicity screening in the BPDCN cell line Cal-1 (AID 1224825; call rule not given here). As to conditions: Cal-1 BPDCN cell viability, qHTS; at 45.8 µM (top of the series) unless noted. An outline of the steps: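 Viability of the BPDCN line Cal-1 is measured as ATP-based luminescence (CellTiter-Glo) following 48 h incubation with compounds. Percent activity uses DMSO-treated wells as 100% and 9.2 uM bortezomib as 0%.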

A short description of test [6]: qHTS assay for measurement of the activity of small molecule inhibitors on Zika virus induced Caspase-3 activity in human iPSC derived neural progenitor cells (hNPCs) (AID 1224857). Also: % of control where 0% means no effect; nearly all actives have a fitted effect of over 65% in size. In a few lines:
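Human iPSC-derived neural progenitor cells pretreated 1 hr with compounds, then infected with Zika virus (2 FFU/cell) for 6 hours at 37 C. Caspase-3/7 measured by Caspase-Glo luminescence; % inhibition calculated from induction scaled to uninfected (0%) and infected (100%) wells.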

The nature of test [7]: qHTS assay for measurement of the activity of small molecule inhibitors on Zika virus induced Caspase-3 activity in human astrocytoma cells (AID 1224859).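 Also: plate controls were ZIKV-infected untreated cells for no effect and uninfected cells for full effect.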 In a few lines: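 SNB-19 astrocytoma cells, 250/well, pretreated 1 h with compounds, then Zika virus at 2 FFU/cell for 6 h at 37 C; Caspase-Glo 3/7 luminescence after 30 min; percent inhibition normalised to uninfected and infected controls.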

Test [8] can be described thus: qHTS Screen of the MIPE 4.0 Collection Against Ewings Sarcoma (RDES) (AID 1259252). Also: nearly all actives have a fitted effect of over 35% in size. Also: potency is read from the fitted curve at half-maximal effect. An outline of the steps:
(§2)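 Measured: ATP luminescence (CellTiter-Glo) 10 min after reagent addition, following 48 h drug treatment. Relative luciferase units converted to percent activity, with no-cell wells as full and DMSO wells as zero inhibition.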

The nature of test [9]: qHTS Screen of the MIPE 4.0 Collection Against Ewings Sarcoma (TC71) (AID 1259253). Also: nearly all actives have a fitted effect of over 40% in size. Also: potency is read from the fitted curve at half-maximal effect. An outline of the steps:
as §2

Test [10] is described as follows: qHTS Screen of the MIPE 4.0 Collection Against Ewings Sarcoma (EW8) (AID 1259255). Also: nearly all actives have a fitted effect of over 35% in size. Also: potency is read from the fitted curve at half-maximal effect.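 As to viability: 100% = DMSO-treated cells and 0% = medium-only wells without cells.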 An outline of the steps: as §2

As for `N[C@H]1CN(c2c(F)cc3c(=O)c(C(=O)O)cn(C4C[C@@H]4F)c3c2Cl)CC12CC2` (stereo partly specified), in test [1], the parasite growth remaining, % of DMSO control (lower = more inhibition) amounted to 24.5%. The same compound returned a parasite growth, % of control (lower = inhibition) in test [2] of 27.8%. The same compound gave a growth, % of control in test [3] of 10%. In addition, the cell viability, % of control (lower = more cytotoxic) in test [4] was 92.2%. Besides, the viability (% of control) in [5] stood at 92.9%. For the same compound, the Potency result in test [6], in test [7], in [8], in [9] and in test [10] was “inactive” in each case.

`CNC(=O)c1ccc(Nc2cc(Nc3ccccc3S(=O)(=O)C(C)C)c3cc[nH]c3n2)nc1` showed a parasite growth remaining, % of DMSO control (lower = more inhibition) in test [1] of 11.9%. Further, the parasite growth, % of control (lower = inhibition) in test [2] turned out to be 12.7%. In test [3], this compound showed a growth, % of control of 2.73%. Further, the cell viability, % of control (lower = more cytotoxic) in [4] amounted to 19.7%. Further, in [5], the viability (% of control) was found to be 3.36%. The Potency entry in [6] and in test [7] was “inactive” throughout. In addition, the Potency is 5.9 µM (active) in test [8], 4.18 µM (active) in test [9] and 0.59 µM (active) in test [10].

Turning to `COc1cc(C(C)C)c(Oc2cnc(NC(CO)CO)nc2N)cc1I`, in [1], the parasite growth remaining, % of DMSO control (lower = more inhibition) is 86.9%. In addition, the parasite growth, % of control (lower = inhibition) in test [2] came out at 60.9%. Also, the growth, % of control in [3] amounted to 97.9%. For the same compound, the cell viability, % of control (lower = more cytotoxic) in [4] was found to be 294%. The viability (% of control) in test [5] was determined as 1.88%. For the same compound, the Potency result in test [6] and in test [7] was “inactive” throughout. Moreover, the Potency in [8] was 0.935 µM (active); in [9], 1.05 µM (active); in test [10], 7.43 µM (active).

The compound `C[C@@]12C(=O)OC(=O)[C@@]1(C)C1CCC2O1` had a parasite growth remaining, % of DMSO control (lower = more inhibition) in test [1] of 14.9%. Also, the parasite growth, % of control (lower = inhibition) in test [2] was determined as 13.5%. In addition, in test [3], the growth, % of control is 7.05%. Further, in test [4], the cell viability, % of control (lower = more cytotoxic) came out at 5.4%. In addition, the viability (% of control) in test [5] turned out to be 3.87%. The Potency entry in [6] and in test [7] was “inactive” each time. Further, the figures for the Potency in [8], in test [9] and in test [10] were 2.64 µM (active), 4.18 µM (active) and 2.64 µM (active), respectively.

The compound `COC(=O)C1C2CC3c4[nH]c5cc(OC)ccc5c4CCN3CC2CC(OC(=O)c2cc(OC)c(OC)c(OC)c2)C1OC` (stereo unspecified) had a parasite growth remaining, % of DMSO control (lower = more inhibition) in test [1] of 39.3%. Further, in [2], the parasite growth, % of control (lower = inhibition) was found to be 20%. Besides, the growth, % of control in test [3] is 9.05%. Further, the cell viability, % of control (lower = more cytotoxic) in test [4] was 120%. For the same compound, the viability (% of control) in [5] was 78.7%. For the same compound, the Potency entry in test [6] and in test [7] was “inactive” in each case. Moreover, the results for the Potency in test [8], in [9] and in test [10] were 2.64 µM (active), 2.64 µM (active) and 2.96 µM (active), respectively.

`NC[C@H]1O[C@H](O[C@H]2[C@@H](O)[C@@H](O[C@H]3O[C@H](CO)[C@@H](O)[C@H](N)[C@@H]3O)[C@H](N)C[C@@H]2N)[C@H](N)C[C@H]1O` returned a parasite growth remaining, % of DMSO control (lower = more inhibition) in [1] of 92.9%. The parasite growth, % of control (lower = inhibition) in [2] worked out at 78%. The growth, % of control in test [3] was 88.3%. Further, the cell viability, % of control (lower = more cytotoxic) in [4] came out at 200%. Moreover, in test [5], the viability (% of control) worked out at 123%. Further, the Potency result in test [6], in test [7], in [9] and in test [10] was “inactive” throughout.

As for `Cc1ccc(-n2[nH]c(C)c(N=Nc3cccc(-c4cccc(C(=O)O)c4)c3O)c2=O)cc1C`, the parasite growth remaining, % of DMSO control (lower = more inhibition) in test [1] worked out at 92.5%. In test [2], this compound had a parasite growth, % of control (lower = inhibition) of 72.1%. Also, in test [4], the cell viability, % of control (lower = more cytotoxic) was determined as 180%. Besides, in test [5], the viability (% of control) stood at 28.2%. The Potency result in [6] and in test [7] was “inactive” each time. For the same compound, the Potency was 11.8 µM (active) in [9] and 18.7 µM (active) in test [10].

For `CC(C)c1cnn2c(NCc3ccccc3)cc(NCCCCCCN)nc12`, the parasite growth remaining, % of DMSO control (lower = more inhibition) in test [1] stood at 12.1%. In test [2], this compound yielded a parasite growth, % of control (lower = inhibition) of 11.2%. This compound returned a growth, % of control in test [3] of 2.16%. In addition, in [4], the cell viability, % of control (lower = more cytotoxic) amounted to 4.58%. Further, in test [5], the viability (% of control) was 3.93%. The Potency entry in test [6] and in test [7] was “inactive” in each case. In addition, the results for the Potency in [8], in test [9] and in [10] were 3.72 µM (active), 4.69 µM (active) and 18.7 µM (active), respectively.

`O=C(c1ccc(F)cc1)N1CCC[C@H](c2nc(-c3ccc(F)cc3)no2)C1` registered a parasite growth remaining, % of DMSO control (lower = more inhibition) in test [1] of 94.6%. The compound also showed a parasite growth, % of control (lower = inhibition) in [2] of 70.9%. In test [3], this compound showed a growth, % of control of 82.2%. The cell viability, % of control (lower = more cytotoxic) in [4] is 93.8%. For the same compound, the viability (% of control) in [5] was 111%. For the same compound, the Potency result in [6], in test [8], in test [9] and in [10] was “inactive” each time.
